# Laboratory results taken from PubChem BioAssay (NCATS).
# Inconclusive results are not listed. A number with no mark means an inactive call. Active and inactive are the calls of the source. The call rests on the fitted dose curve; in most records, active means well fitted inhibition curve with a large enough effect; inconclusive means small, poorly fitted or top-dose-only effect; inactive means flat fitted curve, though single readings scatter.
# Molecular target: Aldehyde dehydrogenase, mitochondrial (Homo sapiens) (UniProt P05091)
# Assay: qHTS for Inhibitors of the Aldehyde Dehydrogenase Family (ALDH2) Primary screen (AID 2061308);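 further: plate controls were vehicle for no effect and reference inhibitor for full effect; nearly all actives have a fitted effect of over 55% in size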
# Details: ALDH2 enzyme inhibition qHTS, 1536-well; series mostly up to 56 µM; activity change, negative = inhibition: at the top concentration
Compound,"activity change, negative = inhibition [%]",Potency
O=C(C[C@H]1CC[C@@H](C(=O)Nc2ccc(S(=O)(=O)Nc3nccs3)cc2)C1)c1ccccc1,2.88,
CCc1nn2c(=O)cc(NC3CNC3)nc2s1,0.123,
Cc1cc(NC(=O)Nc2nnc(-c3cccnc3)s2)ccc1Cl,,inactive
COc1cc(O)c(C(CC(=O)N2CCCC(C)C2)c2ccc3c(c2)OCO3)c(OC)c1 (configuration not stated),-9.31,
COc1ccc(-c2nc3ccc(Cl)cc3c(=O)n2Cc2ccccc2)cc1COc1ccc(NC(C)=O)cc1,0.0636,
COc1ccc(-c2nc3ccc(OC)cc3s2)cc1,11.9,
COc1ccc(Nc2nn3c(=O)c4ccccc4nc3s2)cc1,-25.2,
COc1ccc(C2=Nn3c(nnc3-c3ccccc3Cl)SC2)cc1OC,2.99,
O=C(OCC#CCSc1nnc(-c2cccc3ccccc23)o1)c1ccc(Cl)c(C(F)(F)F)c1,-26.1,
COc1ccc(-c2nnc3n2N=C(c2c(OC)cccc2OC)CS3)cc1,6.03,
CC(C)(C)OC(=O)Cc1nnc(C(C(=O)OCc2ccccc2)c2ccccc2)o1 (configuration not stated),-1.33,
CN(C)c1cccc(-c2cc(N3CCC(C(N)=O)CC3)ncn2)c1,-1.56,
CCOc1ccc(CCNC(=O)C2COc3ccccc3O2)cc1OCC (configuration not stated),-0.484,
Cc1ccc(S(=O)(=O)N2CCN(c3nc(C#N)nc4ccccc34)CC2)cc1,5.33,
FC(F)(F)c1cccc(Nc2ccc(CNc3nc(-c4ccccc4C(F)(F)F)nc4ccccc34)cc2)c1,-19.2,
Cc1ccc(NS(=O)(=O)c2cc3c(cc2F)NC(=O)CC3)cc1Cl,,inactive
O=C(N1CCc2cc([S+](=O)([O-])N3CCN([S+](=O)([O-])c4c(F)cccc4F)CC3)ccc2C1)C(F)(F)F,-1.71,
